Measurements as given in the antibiotic and cytotoxicity screens of Wong et al. (2023).
Out of some 39,000 compounds screened, about 3,300 (8.5%) were called active. Only a selection was taken, and actives are over-represented in it overall.

Each compound was assayed on HepG2 (assay: cytotoxicity call (relative viability < 0.9)). Conditions: 10 µM.
With `COP(=S)(OC)Oc1ccc([N+](=O)[O-])cc1` the cytotoxicity call was “inactive”. With `c1ccc2c(c1)Nc1ccccc1S2` the cytotoxicity call was “active”. For `Cc1cccc([C@H](CN)N(C)C)c1`, the cytotoxicity call was “inactive”. For `CCCCCCCCCC(=O)O[C@@H]1[C@@H](C)[C@]2(O)[C@@H](C=C(CO)C[C@]3(O)C(=O)C(C)=C[C@@H]23)[C@@H]2C(C)(C)[C@@]12OC(=O)CCCCCCCCC`, the cytotoxicity call was “active”. In the case of `CCCN1CC(CSC)CC2c3cccc4[nH]cc(c34)CC21.CS(=O)(=O)O` (stereo not given), the cytotoxicity call is reported as “inactive”. `O=C(O)[C@H]1C[C@H]2CCCCN2C1` was tested, and the cytotoxicity call was “inactive”. For `Cl.NCC(O)c1ccc(O)cc1` (stereo not given), the cytotoxicity call was “inactive”. For `CCN1C[C@]23CNC[C@@H](C[C@H]2S1(=O)=O)O3`, the cytotoxicity call was “inactive”. `Cn1cc(N2C[C@@H]3CNC[C@@H]3C2=O)cn1` was tested, and the cytotoxicity call was “inactive”. `C=C(C)[C@@H]1[C@H]2OC(=O)[C@@H]1[C@]1(O)C[C@H]3O[C@]34C(=O)O[C@H]2[C@]14C` was tested, and the cytotoxicity call was “inactive”. `COCCC(=O)N1C[C@H]2CCN[C@H]2C1` was tested, and the cytotoxicity call was “inactive”. With `C=C[C@H]1CN2CC[C@@H]1C[C@@H]2CO` the cytotoxicity call was “inactive”. With `O=C(NCc1ccccn1)[C@]12CNC[C@H]1COC2` the cytotoxicity call was “inactive”. `O=C(NC[C@H]1CCC2(CCNCC2)O1)C1CC1` was tested, and the cytotoxicity call was “inactive”. `COC(=O)[C@@]1(Cc2ccccc2N=[N+]=[N-])N=C(c2ccc(OCCCO)cc2)O[C@H]1c1ccccc1CN=[N+]=[N-]` was tested, and the cytotoxicity call was “inactive”. For `Nc1nc(Cl)ncc1[N+](=O)[O-]`, the cytotoxicity call was “inactive”. With `C1CCC(NC2CCCCC2)CC1` the cytotoxicity call was “inactive”. With `C/C=C(/C)C(=O)O[C@H]1CC[C@@]2(C)[C@@H]3CC[C@H]4[C@]5(O)C[C@H](O)[C@@]6(O)[C@@H](CN7C[C@@H](C)CC[C@H]7[C@@]6(C)O)[C@]5(O)C[C@@]42O[C@@]13O` the cytotoxicity call was “inactive”. With `COc1cc(C(=O)O)cc(OC)c1OC` the cytotoxicity call was “inactive”. For `Cl.NCC(=O)c1ccccc1`, the cytotoxicity call was “inactive”. With `N#CCCN.O=C(O)C=CC(=O)O` the cytotoxicity call was “inactive”. In the case of `COc1ccc2[nH]cc(CCN)c2c1`, the cytotoxicity call is reported as “inactive”. `Br.COC(=O)C1=CCCN(C)C1` was tested, and the cytotoxicity call was “active”. For `Cc1cc(CCN)on1`, the cytotoxicity call was “inactive”. In the case of `CC(C)c1csc(CCN)n1`, the cytotoxicity call is reported as “inactive”. For `CN1[C@@H]2CNc3ccccc3[C@@H]2[C@@H]1CO`, the cytotoxicity call was “inactive”. With `C[C@]12CC[C@@H]3c4ccc(OC(=O)N(CCCl)CCCl)cc4CC[C@H]3[C@@H]1CC[C@@H]2OP(=O)(O)O` the cytotoxicity call was “inactive”. For `CNCC(=O)c1ccc(O)c(O)c1`, the cytotoxicity call was “inactive”. For `CN1C(=O)N(C)C2C1N(C)C(=O)N2C` (stereo not given), the cytotoxicity call was “inactive”. In the case of `COc1ccc2c(c1O)-c1c(OC)c(OC)cc3c1C(C2)N(C)CC3` (stereo not given), the cytotoxicity call is reported as “inactive”. `c1ccc2sc(C3(N4CCCC4)CCCCC3)cc2c1` was tested, and the cytotoxicity call was “inactive”. In the case of `C[C@]12CC/C(=N\OCCN)C[C@@H]1C(=O)C[C@@H]1[C@@H]2CC[C@]2(C)C(=O)CC[C@@H]12`, the cytotoxicity call is reported as “inactive”. With `NCCc1ccncc1` the cytotoxicity call was “inactive”. In the case of `C[C@@H]1CN([C@H](C)CO)C(=O)CCCn2cc(nn2)CO[C@H]1CN(C)C(=O)Oc1cccc2ccccc12`, the cytotoxicity call is reported as “inactive”. With `[N-]=[N+]=Nc1ccccc1C[C@@]1(C(=O)NCCN2CCOCC2)N=C(c2ccc(OCCCO)cc2)O[C@@H]1c1ccccc1N=[N+]=[N-]` the cytotoxicity call was “inactive”. In the case of `Cc1ccc2cc3c(ccc4ccccc43)c3c2c1CC3`, the cytotoxicity call is reported as “active”. With `Cc1cccc(N2CCNCC2)n1` the cytotoxicity call was “inactive”. `CCN1CCN(c2nc(=O)cc(C)[nH]2)CC1` was tested, and the cytotoxicity call was “inactive”. In the case of `CCCNC(=O)C1=NO[C@]2(CCNC2)C1`, the cytotoxicity call is reported as “inactive”. With `CC12CCC3c4ccc(OC(=O)N(CCCl)CCCl)cc4CCC3C1CCC2O` (stereo not given) the cytotoxicity call was “active”. With `CCn1cc(C(=O)[O-])c(=O)c2cc3c(cc21)OCO3.[K+]` the cytotoxicity call was “inactive”. With `CC1(C)C(=O)C2OC2C2(C)C1CC(O)C1(C)C2CCC2(C)C(c3ccoc3)OC(=O)C3OC321` (stereo not drawn) [1,2alpha-EPOXYDEACETOXYDIHYDROGEDUNIN ] the cytotoxicity call was “inactive”. For `COC(=O)[C@]1(Cc2ccccc2CN=[N+]=[N-])N=C(c2ccc(OCCCO)cc2)O[C@@H]1c1ccccc1CN=[N+]=[N-]`, the cytotoxicity call was “active”. In the case of `NCCc1ccc(O)cc1` [listing 2 of 2 here], the cytotoxicity call is reported as “inactive”. In the case of `C[C@H](CO)N1C[C@H](C)[C@@H](CN(C)C(=O)Oc2ccc3ccccc3c2)OCc2cn(nn2)CCCC1=O`, the cytotoxicity call is reported as “inactive”. For `Cc1[nH]c2ccccc2c1CN(C)C`, the cytotoxicity call was “inactive”. With `CO[C@H]1[C@H](O)[C@@H](O[C@H]2[C@@H](C)O[C@@H](O[C@H]3[C@H](C)O[C@H](O[C@H]4CC[C@@]5(C)[C@@H](CC[C@@]6(O)[C@@H]5C[C@@H](O)[C@]5(C)[C@]6(O)CC[C@@]5(O)[C@@H](C)O)C4)C[C@@H]3OC)C[C@H]2OC)O[C@@H](C)[C@H]1O` the cytotoxicity call was “inactive”. For `COc1c(C[C@@H](C)O)c2c3c(C[C@@H](C)O)c(OC)c(=O)c4c(O)cc5c(c6c(cc(O)c(c1=O)c62)OCO5)c43`, the cytotoxicity call was “active”. `C[As](C)SC[C@H](NC(=O)CC[C@H](N)C(=O)O)C(=O)NCC(=O)O` was tested, and the cytotoxicity call was “inactive”. `N=C(N)NO` was tested, and the cytotoxicity call was “inactive”. With `CN1CCc2cc3c(cc2C1O)OCO3.Cl` (stereo not given) the cytotoxicity call was “inactive”. In the case of `N[C@H]1Cc2ccccc2[C@@H]1O`, the cytotoxicity call is reported as “inactive”. `CCCCCC1C(=O)OC(C)C(NC(=O)c2cccc(NC=O)c2O)C(=O)OC(C)C1OC(=O)CC(C)C` (stereo not given) [ANTIMYCIN A (A1 shown) ] was tested, and the cytotoxicity call was “active”. With `C[C@H](CO)N1C[C@H](C)[C@H](CN(C)C(=O)Oc2cccc3ccccc23)OCc2cn(nn2)CCCC1=O` the cytotoxicity call was “inactive”. `N#Cc1c(Cl)c(Cl)c(Cl)c(C#N)c1Cl` was tested, and the cytotoxicity call was “active”. For `CC(=O)O[C@H]1C[C@@H]2CC[C@@H]3[C@H](CC[C@@]4(C)[C@H]3C[C@H]([N+]3(C)CCCCC3)[C@@H]4OC(C)=O)[C@@]2(C)C[C@@H]1[N+]1(C)CCCCC1`, the cytotoxicity call was “inactive”. `Clc1nc(N2CCNCC2)c2[nH]cnc2n1` was tested, and the cytotoxicity call was “inactive”. In the case of `N[C@@H](CO)Cc1ccccc1`, the cytotoxicity call is reported as “inactive”. For `CC[C@@H]1/C=C/C=C/C[C@H](C)[C@@H](O)[C@](C)(O)C(=O)[C@H](C)[C@@H](O)[C@H](C)C(=O)[C@H](C)[C@@H](O)[C@H](C)/C=C/C(=O)O[C@H]2[C@@H](C)[C@@H](CC1)O[C@@]1(CC[C@@H](C)[C@@H](C[C@H](C)O)O1)[C@@H]2C`, the cytotoxicity call was “inactive”. In the case of `C[N+](C)(C)CCCl`, the cytotoxicity call is reported as “inactive”. With `CN1[C@@H]2CC[C@@H]1C[C@H](O)C2` (stereo not given in full) the cytotoxicity call was “inactive”. In the case of `Cc1cc2ccccc2n1CCN`, the cytotoxicity call is reported as “inactive”. For `Cl.N=C(N)NN`, the cytotoxicity call was “inactive”. With `CCN1C[C@]2(COC)CC[C@@H](OC)[C@@]34[C@@H]2[C@@H](OC)[C@@H]([C@@H]13)[C@]1(OC(C)=O)C[C@@H](OC)[C@@]2(O)C[C@H]4[C@@H]1[C@H]2OC(=O)c1ccc(OC)cc1` the cytotoxicity call was “inactive”. With `COc1ccc(CCN)cc1OC` the cytotoxicity call was “inactive”. With `COc1ccc([C@@H](CN)C(C)C)cc1OC` the cytotoxicity call was “inactive”. With `S=C=Nc1cccc(C2(N3CCCCC3)CCCCC2)c1` the cytotoxicity call was “active”. For `CCOCC(=O)N1C[C@H]2CNC[C@H]2C1`, the cytotoxicity call was “inactive”. With `CNC(C)(C)Cc1ccccc1.O=S(=O)(O)O` the cytotoxicity call was “inactive”. In the case of `O=c1[n-]c(=O)n(Cl)c(=O)n1Cl.[Na+]`, the cytotoxicity call is reported as “inactive”. With `C[C@H](N)Cn1ccc2cc(F)c(Cl)cc21` the cytotoxicity call was “inactive”. For `CC(C)(CN)CNc1ccc([N+](=O)[O-])c2cccnc12`, the cytotoxicity call was “active”. For `CN[C@@H]1[C@@H]2[C@H]3CCN2C[C@H]1O3`, the cytotoxicity call was “inactive”. With `NCCc1nnc2n1CCCCC2` the cytotoxicity call was “inactive”. For `[N-]=[N+]=NCc1ccccc1C[C@]1(C(=O)N2CCOCC2)N=C(c2ccc(OCCCO)cc2)O[C@H]1c1ccccc1N=[N+]=[N-]`, the cytotoxicity call was “active”. `O=C1NCc2cnnn2-c2ccccc21` was tested, and the cytotoxicity call was “inactive”. In the case of `O=[N+]([O-])OC1COC2C(O)COC12` (stereo not given), the cytotoxicity call is reported as “inactive”. For `Cc1cccc(CC2(N)CC2)c1`, the cytotoxicity call was “inactive”. With `Br.CN1C2CC(OC(=O)C(CO)c3ccccc3)CC1C1OC12` (stereo not given) the cytotoxicity call was “inactive”. `CC(C)[C@H]1CN2CCC[C@H]2[C@@]2(O)O[C@](CC(=O)[C@@H]3C=C4c5cccc6[nH]cc(c56)C[C@H]4N(C)C3)(C(C)C)C(=O)N12` was tested, and the cytotoxicity call was “inactive”. `CN(C)C(=O)[C@H]1CCC2(CCNCC2)CO1` was tested, and the cytotoxicity call was “inactive”. In the case of `O[C@H]1[C@H](O)[C@@H](O)CN2CC[C@H](O)[C@H]12`, the cytotoxicity call is reported as “inactive”. With `NCCc1ccc(O)cc1` [listing 1 of 2 here] the cytotoxicity call was “inactive”. For `C[C@@H]1O[C@@H](OC(=O)Cc2ccccc2)[C@H](O)[C@H](O)[C@H]1O`, the cytotoxicity call was “inactive”. With `C[C@@H](N)C(=O)N[C@@H](CO)C(=O)N[C@H](C(=O)N[C@H](C(=O)N[C@H](C(=O)N[C@@H](CC(N)=O)C(=O)N[C@@H](Cc1ccc(O)cc1)C(=O)N[C@H](C(N)=O)[C@@H](C)O)[C@@H](C)O)[C@@H](C)O)[C@@H](C)O` the cytotoxicity call was “inactive”. With `O=C(NC(=O)c1c(F)cccc1F)Nc1ccc(Cl)cc1` the cytotoxicity call was “inactive”. For `CC1(C)C(=O)C=CC2(C)C1CC(O)C1(C)C2CCC2(C)C(c3ccoc3)OC(=O)C3OC321` (stereo not given), the cytotoxicity call was “active”. In the case of `O=S(=O)(O)O.Oc1cccc2cccnc12`, the cytotoxicity call is reported as “active”. For `CCC1(C2OC(C3OC(O)(CO)C(C)CC3C)CC2C)CCC(C2(C)CCC3(CC(O)C(C)C(C(C)C(OC)C(C)C(=O)[O-])O3)O2)O1.[Na+]` (stereo not given), the cytotoxicity call was “active”. In the case of `CC(=O)[O][PbH2][O]C(C)=O`, the cytotoxicity call is reported as “inactive”. `Nc1ccc([As](=O)(O)O)cc1` was tested, and the cytotoxicity call was “inactive”. With `Cc1cc(O)ccc1Cl` the cytotoxicity call was “active”. For `CSC1=NN1c1cc(C)nc(N)n1`, the cytotoxicity call was “inactive”. In the case of `Nc1ccc(-c2ccccc2)cc1`, the cytotoxicity call is reported as “inactive”. With `C[C@@H]1CN([C@@H](C)CO)C(=O)CCCn2cc(nn2)CO[C@@H]1CN(C)C(=O)Oc1cccc2ccccc12` the cytotoxicity call was “inactive”. With `C[C@@H]1CN([C@H](C)CO)C(=O)CCCn2nncc2CO[C@@H]1CN(C)C(=O)Oc1ccc2ccccc2c1` the cytotoxicity call was “inactive”. `CCN(CC)S(=O)(=O)c1ccc(Cn2nc(C(=O)Nc3ccc(N4CCCCC4)cc3)c3ccccc32)cc1` was tested, and the cytotoxicity call was “inactive”. With `O=C(O)/C=C/CO` the cytotoxicity call was “inactive”. With `C[C@]12CC[C@](C)(O1)[C@H](C(=O)O)[C@@H]2C(=O)O` the cytotoxicity call was “inactive”. For `CC(=O)OC1CC2(C)C(c3ccoc3)CC3OC32C2(C)C(=O)C(O)=C3C(C)(C)C(=O)C=CC3(C)C12` (stereo not given), the cytotoxicity call was “active”. With `COc1ccc2c3c([nH]c2c1)C(C)=NCC3` the cytotoxicity call was “inactive”. With `NC[C@@H]1CCCN2CCCC[C@H]12` the cytotoxicity call was “inactive”. With `Cc1ccc(OC(=O)N(C)C[C@H]2OCc3ccccc3-c3c(n(C)c4ccccc34)C(=O)N([C@H](C)CO)C[C@H]2C)cc1` the cytotoxicity call was “inactive”. For `CO[C@H]1[C@@H](O)[C@@H](O[C@H]2CC[C@]3(C=O)[C@@H]4[C@@H](CC[C@]3(O)C2)[C@@]2(O)CC[C@H](C3=CC(=O)OC3)[C@@]2(C)C[C@H]4OC(C)=O)O[C@@H](C)[C@@H]1OC(C)=O`, the cytotoxicity call was “inactive”. For `C=CC1CN2CCC1CC2C(O)c1ccnc2ccccc12` (stereo not given), the cytotoxicity call was “inactive”.
